LGR2 antag: blocks bursicon-induced cAMP signaling via Drosophila LGR2 | 0.35% of 380,000 active | AID 720647 | HEK293 LGR2, CRE-luciferase, bursicon-stimulated, 4 h | inhibition, % at 9.99 µM;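 active = drop in luminescence signal, shown as inhibition above about 50% in the replicate tests, limit read from the data, passing the limit was not always enough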;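 note: agonist challenge used bursicon conditioned medium at about half maximal strength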
HIF-2a inh: inhibitors of HIF-2a | 0.72% of 360,000 active | AID 624352 | 786-0 RCC cells HIF-2a reporter, luciferase luminescence, overnight | inhibition, % at 18.8 µM;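 active = inhibition of the luminescence signal of 40% or more relative to plate controls, in a single-dose primary screen at 18.75 µM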
TWEAK-Fn14 inh: blocks TWEAK-Fn14 interaction in a reporter cell assay; TWEAK-stimulated Fn14 reporter cells, luciferase luminescence, 8 h; inhibition, % at 10 µM; 2% of 360,000 active; AID 1159606; in the data active = inhibition above about 50%
CF NFkB inh: cystic fibrosis NF-kB activation inhibition; 0.86% of 360,000 active; KKLEB NF-kB-GFP reporter, PAF-induced, GFP fluorescence overnight; inhibition, % at 5 µM; AID 588850;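 active = at least 50% inhibition at 5 µM, scaled per plate between neutral and stimulator controls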;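 note: PAF is a Pseudomonas aeruginosa culture filtrate used as stimulus; plate controls were PAF-stimulated DMSO wells for no effect and unstimulated DMSO wells for full effect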
hiPSC survival: hiPSC single-cell survival enhancement | AID 602274 | 0.044% of 360,000 active | ATPlite luminescence; 100% = ROCK inhibitor wells, 0% = DMSO | survival enhancement, % at 20 µM; in the data active = survival enhancement above about 18%;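 note: cells exposed to compounds for 16 hours before the ATP read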
KKLEB tox: CF airway cell cytotoxicity counter-screen. KKLEB CF airway cells viability, ATPlite luminescence, overnight; active compounds read low; cells stimulated with P. aeruginosa culture filtrate. activity change (cytotoxicity), % at 5 µM. 0.36% of 360,000 active;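 active = corrected activity change at or below -50% at 5 µM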
Active calls of the source: *; · = no result given. This is a sample that favours compounds with a hit; in the whole collection about 2.3% have one here.

SMILES	LGR2 antag	HIF-2a inh	TWEAK-Fn14 inh	CF NFkB inh	hiPSC survival	KKLEB tox
C[C@@H]1CCCCO[C@@H](CN(C)C(=O)Cc2ccccc2)[C@H](C)CN([C@@H](C)CO)C(=O)c2cc(NC(=O)c3ccccc3)ccc2O1	-12	·	·	·	·	·
CO[C@@H]1CN(C)C(=O)c2cc(NC(=O)Nc3c(C)noc3C)ccc2OC[C@H](C)N(CC2CC2)C[C@@H]1C	-22	·	·	·	·	·
COc1ccc2nc(NC(=O)C3CCCN(S(=O)(=O)c4cccs4)C3)sc2c1 (configuration not stated)	·	5	17	22	-1	1
CC(=O)COc1ncn(-c2ccccc2)n1	·	-17	87*	-2	6	5
COc1ccc(/C=C2\SC(=Nc3ccccc3OC)NC2=O)cc1	-5	-51	24	56*	0	-8
CCCCCCc1cc2cc(C(=O)Nc3ccccc3)c(=O)oc2cc1O	41	0	69*	79*	0	-83*
C[C@@H]1CCCCO[C@H](CN(C)Cc2ccncc2)[C@@H](C)CN([C@@H](C)CO)C(=O)c2cc(NC(=O)CCCN(C)C)ccc2O1	18	·	·	·	·	·
COC(=O)c1cc(OC)c(OC)cc1N=CC1=C(O)CC(C)(C)CC1=O	-20	0	56*	2	-1	6
CCCCCCCC(=O)OCC(=O)[C@@]1(O)CC[C@H]2[C@@H]3CCC4=CC(=O)CC[C@]4(C)[C@H]3[C@@H](O)C[C@@]21C	·	26	-3	61*	3	41
O=C(Nc1ccc(N2CCN(C(=O)c3ccccc3)CC2)cc1)c1cc2ccccc2o1	82*	-6	91*	-2	-3	10
COC(=O)Cc1ccc2sc(-c3ccccc3)nc2c1	48	-183	56*	4	5	-5
CC(C)=CCC/C(C)=C/CNC(=O)C[C@H]1C[C@H](C(=O)N(C(C)C)C(C)C)[C@@]2(C)c3[nH]c4ccc(Cl)cc4c3CCN2C1=O	-2	-7	56*	19	-2	-4
O[C@H]1C[C@H](c2ccc(Cl)cc2)N(CC2CCCCC2)C[C@@H]1n1cc(-c2ccc(F)cc2)nn1	5	5	-7	-24	5	-5
COc1cc(OC)c2c(-c3cccc(-c4ccc(C(C)=O)cc4)c3)cc(=O)oc2c1	·	1	77*	55*	0	-6
COc1ccc2c3c([nH]c2c1)[C@H](CO)N(C(=O)Nc1ccc(F)cc1)CC31CCN(S(=O)(=O)c2ccc(C)cc2)CC1	10	·	·	·	·	·
COc1ccc(S(=O)(=O)N2c3ccccc3OCC2c2ccccc2)cc1 (configuration not stated)	·	29	79*	12	2	-13
CCCC(=O)Nc1ccc2c(c1)OC[C@@H](C)N(CCc1ccccc1)C[C@@H](C)[C@@H](OC)CN(C)C2=O	7	·	·	·	·	·
CC(C)NC(=O)N1[C@H](CO)[C@H]2c3ccccc3N(C(=O)Nc3ccc(Cl)cc3)C[C@H]21	-11	·	·	·	·	·
Oc1ccccc1CNc1ccc2c(c1)OCCO2	-15	-54	39	22	3	-4
Cc1cc(/C=N/Nc2ncnc(N)c2[N+](=O)[O-])c(C)n1-c1ccccc1	79*	59*	98*	-14	-1	-50*
O=C(Nc1ccccc1)C1=C[C@@H](c2csc3ccccc23)C[C@@H](OCc2ccc(CO)cc2)O1	12	9	-16	1	0	-2
C[C@@H]1CN([C@H](C)CO)C(=O)c2cc(NC(=O)Nc3ccc(C(F)(F)F)cc3)ccc2O[C@H]1CN(C)Cc1ccc(Cl)c(Cl)c1	15	-15	53*	0	-2	0
C[C@@H]1CC=C[C@H]2[C@H]1C(=O)N(Cc1ccccc1)[C@H]2c1ccoc1	·	19	22	28	1	-5
CC12CCC3C(CCC4N(CCO)CCC34C)C1CCC2O (configuration not stated)	7	22	94*	11	0	2
Oc1ccccc1-c1n[nH]c(-c2ccccc2O)n1	-93	-179	77*	18	2	0
SMILES	LGR2 antag	HIF-2a inh	TWEAK-Fn14 inh	CF NFkB inh	hiPSC survival	KKLEB tox
CC(=O)Nc1nc(-c2ccc([N+](=O)[O-])cc2)cs1	·	-62	-6	-32	-2	22
CCc1ccccc1NC1Nc2cc(C)nn2S1 (configuration not stated)	-3	-1	57*	-31	1	19
COc1cc(NC(=O)COc2ccc(-n3ccnc3)cc2)cc(OC)c1	-4	0	2	10	0	-15
O=C(O)CCCNS(=O)(=O)c1ccc2ccccc2c1	·	23	-4	-2	2	-6
Cc1cc(C)cc(NC(=O)Nc2ccc3c(c2)C(=O)N(C)[C@H]2CC[C@@H](CC(=O)O)O[C@H]2CO3)c1	-11	·	·	·	·	·
CC1(C)OC(=O)C=C[C@]2(C)[C@H]3CC[C@@]4(C)[C@H](c5ccoc5)OC(=O)[C@H]5O[C@]54[C@]3(C)C(=O)C[C@@H]12	-9	11	8	-13	2	9
Nc1n[nH]c2c1C1(CCCCC1)Cc1ccccc1-2	·	17	-17	-1	-2	-6
Cc1nc(SCC(=O)Nc2nccs2)c(C#N)c(C)c1C	-22	16	76*	-12	-1	-32
O=C(NCCc1ccc(Cl)cc1)c1ccc2c(c1)OCCO2	58*	-139	54*	1	0	-12
O=C(C1CCCCC1)N1CC[C@@H]2[C@@H](CO)Nc3ccc(Br)cc3[C@@H]21	-7	·	·	·	·	·
O=C(Nc1nnc(CCS(=O)(=O)c2ccc(Br)cc2)s1)c1ccc([N+](=O)[O-])cc1	·	-4	51*	5	2	-12
COc1cccc(/C=N/NC(=O)c2ccc(=O)n(C)c2)c1OC	-20	19	7	-8	0	1
CCOc1ccccc1-n1c(SCC(=O)Nc2ccccc2C(=O)O)nc2ccccc2c1=O	40	-22	92*	-33	0	-4
OC[C@H]1O[C@@H](c2nc3ccc(-c4nc(-c5ccc(Br)cc5)no4)cc3[nH]2)C[C@@H]1O	-38	-296	63*	-38	-3	14
Cc1ccc(Nc2nc(N)c3ccccc3n2)cc1C	81*	-26	68*	-3	-1	-54*
COc1ccc(-c2cc(C(=O)N3CCCC3)no2)cc1	75*	-8	57*	8	-1	-8
O=C(NCc1ccc(F)cc1)c1c2c(nc3ccccc13)CCN(Cc1ccccc1)C2	9	13	21	20	-1	-17
